GDH-TPI counter: GDH-TPI coupling enzyme inhibitors, primary screen, artefact control for M. tuberculosis FBA inhibitor project, biochemical, absorbance, full deck; GDH-TPI coupled enzyme counterscreen, NADH absorbance; inhibition, % at 4.8 µM; 1.2% of 360,000 active; in the data active = inhibition above about 30%;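 note: 0% = DMSO wells and 100% = wells lacking the enzyme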
BJeLR viability: MLPCN primary cell-based screen for lethality selective to Ras in HRASV12 cells; AID 1554, 2009; inhibition, % (concentration not given with the values); 0.17% of 300,000 active; BJeLR (HRASV12) viability, CellTiter-Glo ATP luminescence, 48 h; in the data active = inhibition above about 50%; inconclusive = no clear call, values can overlap the other calls
PfHsp40 yeast: rescue of yeast from PfHsp40 toxicity, primary screen, S. cerevisiae, ATP luminescence. S. cerevisiae expressing PfHsp40, growth rescue. growth rescue, % at 12.5 µM. 0.68% of 340,000 active; in the data active = growth rescue above about 28%, passing the limit was not always enough; inconclusive = no clear call, values can overlap the other calls;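 note: yeast W303a lacking pdr1 and pdr3 grown in galactose medium; growth measured after three days at 30 °C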
PrP 5UTR inh: inhibition of PrP 5' UTR reporter expression; cell-based PrP 5' UTR mRNA reporter, plate reader; inhibition, % (no concentration beside the values); 0.35% of 340,000 active; AID 488862, 2010; in the data active = inhibition above about 52%; note: 0 = median of the neutral control wells
PrPC TRFRET: inhibitors of human cell surface prion protein PrPC, primary screen, cell-based, TR-FRET; Major prion protein (Homo sapiens), P04156; TR-FRET read-out; inhibition, % at 13.8 µM; 0.43% of 370,000 active; in the data active = inhibition above about 24%; note: 0% = median of the test wells and 100% = reference compound wells
Mtb FBA inh: Mtb FBA enzyme inhibitors, primary screen, biochemical, fluorescence, strain H37Rv; 2.3% of 360,000 active; purified M. tuberculosis FBA, fluorescence read-out; inhibition, % at 1 µM; in the data active = inhibition above about 27%;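 note: 0% = vehicle and 100% = reference inhibitor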
Target sequence (P9WQA3 whole entry, looked up): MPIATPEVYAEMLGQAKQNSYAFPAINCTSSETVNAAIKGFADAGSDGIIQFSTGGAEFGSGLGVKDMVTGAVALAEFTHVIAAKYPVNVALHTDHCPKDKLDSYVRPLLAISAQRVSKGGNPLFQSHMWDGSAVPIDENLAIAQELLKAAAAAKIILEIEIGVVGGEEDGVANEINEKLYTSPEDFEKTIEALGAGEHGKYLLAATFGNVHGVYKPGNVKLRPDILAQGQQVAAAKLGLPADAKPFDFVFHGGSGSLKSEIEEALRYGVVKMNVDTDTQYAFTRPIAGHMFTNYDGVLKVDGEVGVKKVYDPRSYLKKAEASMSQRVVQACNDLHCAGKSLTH
* marks the source's active call; other numbers are inactive results; ? = inconclusive; / = not tested or not shown; + = active, no number. A selection: hits, their analogues and other compounds. The true share with any hit is near 4.5%.

SMILES	GDH-TPI counter	BJeLR viability	PfHsp40 yeast	PrP 5UTR inh	PrPC TRFRET	Mtb FBA inh
COc1ccc(/C=C/C(=O)NC(=S)Nc2ccc(S(=O)(=O)Nc3cc(C)on3)cc2)cc1	35*	-9	0	-16	-2	0
CCCCC(=O)NC(c1cccc([N+](=O)[O-])c1)c1ccc2cccnc2c1O (stereo unspecified)	0	/	105*	29	9	-1
CCC(C)NC(=O)c1cnn2c1NC(c1ccc3c(c1)OCO3)CC2C(F)(F)F (stereo unspecified)	-16	/	0	-15	5	-2
CCCCCCN(C(=O)CCl)c1ccccc1	-8	19	-1	-9	-4	2
COc1cccc(OCc2cc(C(=O)N3CCN(C)C(c4ccccc4)C3)no2)c1 (stereo unspecified)	2	10	149*	-27	/	-1
COc1ccc2cc(C(=O)C3CCCN(C(=O)CSc4nnc(C)o4)C3)ccc2c1 (stereo unspecified)	17	-4	-1	3	-7	126*
CCOc1cccc(/C=N/NC(=O)c2cccnc2)c1O	31*	6	-1	12	3	-4
Cc1cccnc1NC(=S)NCCc1ccccc1	-4	1	60*	-82	4	2
N#CCC[C@@H]1CC[C@]2(CCCN(Cc3ccc(Br)cc3)C2)O1	/	/	/	/	-12	/
O=C(C[n+]1cccc2ccccc21)c1ccc(Cl)cc1	10	1	1	-17	-28	125*
CCc1nn(C(C)C(=O)N2CCN(c3ccc(OC)cc3)CC2)c(=O)c2cc3occc3n12 (stereo unspecified)	2	19	112*	-12	7	-1
O=C(N/N=C/C(Br)=C/c1ccccc1)c1cnccn1	37*	9	0	-41	-17	0
COc1cccc(CSc2nnc(-c3ccncc3)n2N)c1	6	4	45*	-17	3	1
CC1CN(c2oc(-c3cccs3)nc2C#N)CC(C)O1 (stereo unspecified)	20	2	1	-14	-1	+
CN(Cc1ccccc1F)C(=O)C1CCC(CNS(=O)(=O)c2cccc3cccnc23)CC1 (stereo unspecified)	/	/	/	/	2	/
Cc1ccc(C(CC(=O)c2ccco2)SCCO)cc1 (stereo unspecified)	33*	1	-1	-40	5	1
N#CC1(NC(=O)COC(=O)c2ccc(Cl)nc2)CCCCC1	-3	-15	-1	4	2	8
CC1(C(=O)O)CCC(C(=O)NNC(=O)c2ccccc2O)C1(C)C (stereo unspecified)	11	1	2	-25	1	6
N#Cc1nc(-c2cccs2)oc1NCCCN1CCOCC1	15	-7	-1	-33	-1	+
O=C(COC(=O)C1CCN(c2ccc(C(F)(F)F)cn2)CC1)Nc1ncc(Cl)cc1Cl	8	/	1	-13	-1	7
COc1ccc(S(=O)(=O)/C(C#N)=C/Nc2ccc(NC(C)=O)cc2)cc1	31*	1	0	-14	6	-3
CCOc1ccc(/C=N/NC(=O)c2ccc3nc[nH]c3c2)cc1OC	42*	/	/	/	9	4
N#Cc1c(N)c(C(=O)c2ccc(Br)cc2)n2c1CCC2	31*	14	-1	-8	4	1
N#Cc1ccc(-c2csc(NC(=O)/C=C/c3cccs3)n2)cc1	12	5	-2	5	11	1
Cc1c(Cc2c(Cl)cccc2Cl)c(=O)ccn1C(C)c1ccccc1 (stereo unspecified)	-6	/	52*	-30	4	-1
SMILES	GDH-TPI counter	BJeLR viability	PfHsp40 yeast	PrP 5UTR inh	PrPC TRFRET	Mtb FBA inh
COC(=O)c1ccc(Cn2ccc3ccc(-c4ccc5ccn(C(=O)c6cccc(OC)c6)c5c4)cc32)cc1	/	/	/	/	4	/
O=C(N/N=C/c1c[nH]c2ccccc12)c1cc(Br)ccc1O	31*	5	1	-12	7	6
COc1ccc(/C=C/C(=O)Nc2ccc3c(c2)CCC3)cc1OC	28	-10	1	-38	-5	-1
CC1(C)CC(=O)C2=C(C1)NC(Nc1nc3ccccc3o1)=NC2c1ccccn1 (stereo unspecified)	44*	-13	-1	-2	-4	-2
COc1ccc(S(N)(=O)=O)cc1C(=O)OCC1CCCCC1	-4	-5	0	-16	-3	1
Oc1ccccc1-c1ccn[nH]1	0	/	-1	-26	2	0
Cc1ccc(C(NC(N)=O)c2ccccc2)cc1 (stereo unspecified)	12	-5	-1	9	6	2
O=C(Nc1cccc2ccccc12)ON=C1CCCCC1	-4	/	/	/	2	116*
CCCCc1ccc(NC(=O)CN(C)CC(=O)Nc2ccccc2Cl)cc1	-2	-7	36*	-13	14	-3
Cc1ccccc1Nc1ncc(C#N)c(N)n1	-3	-3	/	/	4	3
CC(CCC(=O)NN)C1CCC2C3CCC4CC(O)CCC4(C)C3CCC12C (stereo unspecified)	-10	/	0	-29	-5	0
CC(C)(C)N1Cc2nnn(Cc3ccccc3)c2-c2cc(N3CCCC3)ccc2S1(=O)=O	/	/	/	/	0	/
O=S1(=O)c2ccc(Br)cc2OC[C@@H](Cc2ccccc2)N1Cc1cn(CC2CCCCC2)nn1	/	/	/	/	12	/
COc1ccc2sc(-c3ccc(N(C)C)cc3)c(C#CC(C)(C)O)c2c1	23	/	1	-28	0	+
CCN(CC)CCCN(Cc1cc2cc(OC)c(OC)cc2[nH]c1=O)C(=O)Nc1ccccc1	14	-17	-2	-49	0	13
O=C(NCCO)/C(=C\c1ccc(Br)cc1)NC(=O)c1cccs1	10	-6	1	-26	0	0
OC(CN1CC=C(/C=C/c2ccc(Br)cc2)CC1)c1ccccc1 (stereo unspecified)	6	9	?	-51	-4	-1
O=C(Cc1nc2ccccc2[nH]1)c1ccc(Cl)cc1	7	-2	0	-32	2	0
COc1ccc([C@H]2CC(=O)C=C(c3cc(C(F)(F)F)cc(C(F)(F)F)c3)C2)cc1	-8	/	4	-16	-4	4
COc1ccc(C(=O)N/N=C/C(Br)=C/c2ccccc2)cc1	31*	-3	2	-31	2	-8
Cc1ccc(Cn2nnc3c2-c2ccccc2S(=O)(=O)N(C(C)(C)C)C3)cc1	/	/	/	/	0	/
COc1ccc(-c2cnc3c(NC(C)=O)cc(-c4ccccc4OC)cn23)cc1OC	9	/	/	/	0	9
COC(=O)C[C@@H]1CC[C@H]2[C@@H](COc3ccc(NC(=O)NC(C)C)cc3C(=O)N2C)O1	/	/	/	/	12	/
CCCC1CCC2(CC1)CCC2OC(=S)Nc1cccc(I)c1 (stereo unspecified)	/	/	/	/	4	/
O=C(COC(=O)/C=C/c1ccc(Br)o1)NCCCN1CCCC1=O	12	-10	0	-13	-9	-8
O=[N+]([O-])c1ccc(-c2nc(Cl)c3c(n2)CCCC3)o1	32*	/	/	/	-43	-2
